# Measured values from ChEMBL document CHEMBL1961873, “Compounds: GSK PKIS; Assays: Nanosyn kinase panel” (2012).
# Tests used:
# [1] = target: Sphingosine kinase 1 (Homo sapiens) (UniProt Q9NYA1); conditions: at 1 µM;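 note: mean SPHK1 inhibition value reported from the GSK PKIS kinase panel screen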
# [2] = target: T1, Sphingosine kinase 2 (Homo sapiens) (UniProt Q9NRA0); conditions: at 0.1 µM
# T1 sequence (whole entry): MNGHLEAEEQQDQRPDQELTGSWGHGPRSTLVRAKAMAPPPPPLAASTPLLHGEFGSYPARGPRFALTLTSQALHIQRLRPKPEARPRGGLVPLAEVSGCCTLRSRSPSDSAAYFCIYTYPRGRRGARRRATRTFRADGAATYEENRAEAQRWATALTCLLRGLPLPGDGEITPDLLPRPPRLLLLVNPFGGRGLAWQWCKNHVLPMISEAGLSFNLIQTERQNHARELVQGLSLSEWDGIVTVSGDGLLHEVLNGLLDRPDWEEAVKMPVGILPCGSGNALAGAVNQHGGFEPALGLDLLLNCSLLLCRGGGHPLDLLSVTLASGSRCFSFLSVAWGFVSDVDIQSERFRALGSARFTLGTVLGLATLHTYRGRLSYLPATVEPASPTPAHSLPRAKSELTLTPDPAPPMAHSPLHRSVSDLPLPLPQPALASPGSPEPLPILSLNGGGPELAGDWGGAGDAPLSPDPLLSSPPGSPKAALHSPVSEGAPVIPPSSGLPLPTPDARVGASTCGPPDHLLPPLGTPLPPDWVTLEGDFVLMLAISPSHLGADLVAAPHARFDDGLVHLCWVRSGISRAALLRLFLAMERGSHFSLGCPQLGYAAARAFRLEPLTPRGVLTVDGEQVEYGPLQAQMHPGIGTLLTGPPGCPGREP
# [3] = target: T1, Sphingosine kinase 2 (Homo sapiens); conditions: at 1 µM
# [4] = target: Casein kinase II subunit alpha (Homo sapiens) (UniProt P68400); conditions: at 0.1 µM
# Sequence of Casein kinase II subunit alpha (Homo sapiens) (P68400 whole entry, looked up): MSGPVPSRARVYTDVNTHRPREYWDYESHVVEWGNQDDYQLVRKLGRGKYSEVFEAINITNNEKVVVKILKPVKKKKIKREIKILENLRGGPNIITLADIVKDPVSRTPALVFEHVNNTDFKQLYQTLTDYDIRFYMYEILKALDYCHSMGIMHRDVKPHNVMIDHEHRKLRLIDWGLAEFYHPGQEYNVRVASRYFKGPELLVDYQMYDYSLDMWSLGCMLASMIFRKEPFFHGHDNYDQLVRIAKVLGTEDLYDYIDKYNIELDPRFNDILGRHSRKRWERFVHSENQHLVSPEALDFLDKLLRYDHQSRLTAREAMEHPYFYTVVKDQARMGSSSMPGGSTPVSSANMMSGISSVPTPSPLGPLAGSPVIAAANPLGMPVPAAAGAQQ
# [5] = target: Casein kinase II subunit alpha (Homo sapiens) (UniProt P68400); conditions: at 1 µM
# [6] = target: T2, Inhibitor of nuclear factor kappa-B kinase subunit alpha (Homo sapiens) (UniProt O15111); conditions: at 0.1 µM
# T2 sequence (whole entry): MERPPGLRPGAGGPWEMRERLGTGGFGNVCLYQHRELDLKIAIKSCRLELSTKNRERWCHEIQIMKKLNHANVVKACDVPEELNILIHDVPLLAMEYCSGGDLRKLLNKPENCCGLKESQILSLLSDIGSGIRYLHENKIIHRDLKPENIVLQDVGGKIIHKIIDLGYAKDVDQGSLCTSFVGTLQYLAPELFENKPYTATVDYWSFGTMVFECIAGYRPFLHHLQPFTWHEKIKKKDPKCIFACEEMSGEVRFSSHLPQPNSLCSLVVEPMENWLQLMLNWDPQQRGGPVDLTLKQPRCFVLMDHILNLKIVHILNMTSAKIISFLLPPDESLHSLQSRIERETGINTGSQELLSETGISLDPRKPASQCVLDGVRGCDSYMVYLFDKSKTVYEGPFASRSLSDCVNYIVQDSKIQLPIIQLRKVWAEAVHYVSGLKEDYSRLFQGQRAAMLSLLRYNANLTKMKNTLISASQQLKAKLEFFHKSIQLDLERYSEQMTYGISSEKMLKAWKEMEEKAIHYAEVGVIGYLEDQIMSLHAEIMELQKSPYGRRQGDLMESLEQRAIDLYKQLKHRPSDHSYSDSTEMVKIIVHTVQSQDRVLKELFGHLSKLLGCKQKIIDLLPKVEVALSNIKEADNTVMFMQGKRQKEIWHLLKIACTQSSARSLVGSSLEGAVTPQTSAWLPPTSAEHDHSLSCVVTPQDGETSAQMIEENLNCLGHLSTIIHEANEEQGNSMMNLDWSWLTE
# [7] = target: T2, Inhibitor of nuclear factor kappa-B kinase subunit alpha (Homo sapiens); conditions: at 1 µM
# [8] = target: T3, Inhibitor of nuclear factor kappa-B kinase subunit beta (Homo sapiens) (UniProt O14920); conditions: at 0.1 µM
# T3 sequence (whole entry): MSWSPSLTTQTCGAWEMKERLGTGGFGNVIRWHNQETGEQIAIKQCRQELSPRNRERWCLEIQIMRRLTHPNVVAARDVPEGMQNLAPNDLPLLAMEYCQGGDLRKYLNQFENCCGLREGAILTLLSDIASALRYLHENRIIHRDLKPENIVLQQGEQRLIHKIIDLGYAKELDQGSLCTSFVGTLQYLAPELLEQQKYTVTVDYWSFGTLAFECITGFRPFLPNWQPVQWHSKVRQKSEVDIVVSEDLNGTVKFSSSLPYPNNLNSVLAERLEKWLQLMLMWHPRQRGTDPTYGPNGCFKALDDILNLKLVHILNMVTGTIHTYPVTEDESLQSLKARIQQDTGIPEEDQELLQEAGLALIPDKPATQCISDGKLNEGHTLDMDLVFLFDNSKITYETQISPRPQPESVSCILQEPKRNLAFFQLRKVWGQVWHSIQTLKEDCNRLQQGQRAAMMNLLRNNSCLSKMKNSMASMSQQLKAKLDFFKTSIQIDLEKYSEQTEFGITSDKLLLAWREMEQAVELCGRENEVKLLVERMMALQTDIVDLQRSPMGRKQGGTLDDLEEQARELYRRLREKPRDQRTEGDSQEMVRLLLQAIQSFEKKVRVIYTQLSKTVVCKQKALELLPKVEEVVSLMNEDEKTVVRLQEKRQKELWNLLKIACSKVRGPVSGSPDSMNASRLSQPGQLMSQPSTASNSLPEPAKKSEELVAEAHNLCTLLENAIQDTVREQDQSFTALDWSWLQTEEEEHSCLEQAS
# [9] = target: T3, Inhibitor of nuclear factor kappa-B kinase subunit beta (Homo sapiens); conditions: at 1 µM
# [10] = target: T4, Inhibitor of nuclear factor kappa-B kinase subunit epsilon (Homo sapiens) (UniProt Q14164); conditions: at 0.1 µM
# T4 sequence (whole entry): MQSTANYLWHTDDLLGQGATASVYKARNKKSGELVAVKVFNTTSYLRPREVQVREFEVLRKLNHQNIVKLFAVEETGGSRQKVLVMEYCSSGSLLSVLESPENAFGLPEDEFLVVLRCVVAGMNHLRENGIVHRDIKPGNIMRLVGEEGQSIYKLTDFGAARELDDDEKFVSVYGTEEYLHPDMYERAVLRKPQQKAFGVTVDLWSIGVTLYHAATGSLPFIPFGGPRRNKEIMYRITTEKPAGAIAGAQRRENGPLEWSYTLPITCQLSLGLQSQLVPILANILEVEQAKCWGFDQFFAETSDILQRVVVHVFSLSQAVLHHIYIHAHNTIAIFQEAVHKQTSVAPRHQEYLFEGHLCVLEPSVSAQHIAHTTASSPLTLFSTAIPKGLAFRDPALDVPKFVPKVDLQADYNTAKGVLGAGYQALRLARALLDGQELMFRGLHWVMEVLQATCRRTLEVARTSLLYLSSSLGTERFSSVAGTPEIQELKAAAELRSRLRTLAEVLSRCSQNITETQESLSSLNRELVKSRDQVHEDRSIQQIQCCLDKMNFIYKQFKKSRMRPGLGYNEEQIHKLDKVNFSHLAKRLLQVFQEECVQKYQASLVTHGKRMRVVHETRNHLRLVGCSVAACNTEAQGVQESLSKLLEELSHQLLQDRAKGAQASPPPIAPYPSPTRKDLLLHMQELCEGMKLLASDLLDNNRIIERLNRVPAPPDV
# [11] = target: T4, Inhibitor of nuclear factor kappa-B kinase subunit epsilon (Homo sapiens); conditions: at 1 µM
# [12] = target: T5, Serine/threonine-protein kinase Nek1 (Homo sapiens) (UniProt Q96PY6); conditions: at 0.1 µM
# T5 sequence (whole entry): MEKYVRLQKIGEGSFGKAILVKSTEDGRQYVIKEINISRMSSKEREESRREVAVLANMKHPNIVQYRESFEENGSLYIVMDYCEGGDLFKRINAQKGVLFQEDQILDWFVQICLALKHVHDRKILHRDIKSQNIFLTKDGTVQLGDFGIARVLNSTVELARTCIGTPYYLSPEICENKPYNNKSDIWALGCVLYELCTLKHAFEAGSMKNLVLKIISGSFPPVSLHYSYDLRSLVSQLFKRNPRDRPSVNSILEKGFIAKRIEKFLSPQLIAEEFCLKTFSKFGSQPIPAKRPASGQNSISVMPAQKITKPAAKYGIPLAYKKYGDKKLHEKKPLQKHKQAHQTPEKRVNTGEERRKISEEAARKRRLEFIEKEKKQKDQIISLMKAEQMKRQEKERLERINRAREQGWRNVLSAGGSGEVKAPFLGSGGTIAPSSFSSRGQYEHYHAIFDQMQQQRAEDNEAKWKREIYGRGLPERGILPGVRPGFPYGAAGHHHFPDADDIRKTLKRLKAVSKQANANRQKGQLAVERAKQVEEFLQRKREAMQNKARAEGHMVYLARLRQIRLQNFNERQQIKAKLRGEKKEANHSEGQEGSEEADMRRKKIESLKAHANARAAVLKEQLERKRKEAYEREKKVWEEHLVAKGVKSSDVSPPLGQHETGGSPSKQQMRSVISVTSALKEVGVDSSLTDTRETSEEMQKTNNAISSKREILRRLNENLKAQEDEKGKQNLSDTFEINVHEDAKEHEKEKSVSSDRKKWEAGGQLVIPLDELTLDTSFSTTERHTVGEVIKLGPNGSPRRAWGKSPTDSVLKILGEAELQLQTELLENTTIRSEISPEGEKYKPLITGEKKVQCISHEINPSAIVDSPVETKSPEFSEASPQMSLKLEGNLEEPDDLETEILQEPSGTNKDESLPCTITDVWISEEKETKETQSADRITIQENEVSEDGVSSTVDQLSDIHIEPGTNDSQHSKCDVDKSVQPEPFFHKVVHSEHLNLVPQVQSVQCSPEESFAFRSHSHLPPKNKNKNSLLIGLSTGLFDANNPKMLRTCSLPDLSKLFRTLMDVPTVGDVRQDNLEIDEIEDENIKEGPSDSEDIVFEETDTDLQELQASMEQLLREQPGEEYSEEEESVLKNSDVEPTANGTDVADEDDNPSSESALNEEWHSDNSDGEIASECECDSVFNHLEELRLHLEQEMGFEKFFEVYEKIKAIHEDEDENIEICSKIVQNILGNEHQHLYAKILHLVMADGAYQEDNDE
# [13] = target: T5, Serine/threonine-protein kinase Nek1 (Homo sapiens); conditions: at 1 µM
# [14] = target: T6, Serine/threonine-protein kinase Nek2 (Homo sapiens) (UniProt P51955); conditions: at 0.1 µM
# T6 sequence (whole entry): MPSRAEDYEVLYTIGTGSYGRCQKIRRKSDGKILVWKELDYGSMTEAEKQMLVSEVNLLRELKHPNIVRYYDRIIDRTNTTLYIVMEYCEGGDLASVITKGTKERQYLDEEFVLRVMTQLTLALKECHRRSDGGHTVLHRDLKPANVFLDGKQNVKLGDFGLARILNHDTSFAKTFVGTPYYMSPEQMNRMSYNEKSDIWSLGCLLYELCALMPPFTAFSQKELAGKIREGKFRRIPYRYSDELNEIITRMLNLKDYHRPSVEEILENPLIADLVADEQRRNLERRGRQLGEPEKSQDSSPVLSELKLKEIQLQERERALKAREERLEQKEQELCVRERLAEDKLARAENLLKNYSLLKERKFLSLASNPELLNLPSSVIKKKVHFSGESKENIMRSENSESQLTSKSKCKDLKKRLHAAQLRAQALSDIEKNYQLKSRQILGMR
# [15] = target: T6, Serine/threonine-protein kinase Nek2 (Homo sapiens); conditions: at 1 µM
# [16] = target: Serine/threonine-protein kinase Nek6 (Homo sapiens) (UniProt Q9HC98); conditions: at 0.1 µM
# Sequence of Serine/threonine-protein kinase Nek6 (Homo sapiens) (Q9HC98 whole entry): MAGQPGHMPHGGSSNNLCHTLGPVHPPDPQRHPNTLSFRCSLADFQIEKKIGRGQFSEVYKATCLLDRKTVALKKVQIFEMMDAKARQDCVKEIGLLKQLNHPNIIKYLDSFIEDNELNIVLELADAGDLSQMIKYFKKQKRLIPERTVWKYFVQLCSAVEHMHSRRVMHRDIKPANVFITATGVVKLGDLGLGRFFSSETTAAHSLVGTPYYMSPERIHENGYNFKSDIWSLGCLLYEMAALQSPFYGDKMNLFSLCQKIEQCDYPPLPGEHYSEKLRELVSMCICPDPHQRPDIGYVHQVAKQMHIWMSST
# [17] = target: Serine/threonine-protein kinase Nek6 (Homo sapiens) (UniProt Q9HC98); conditions: at 1 µM
# [18] = target: Serine/threonine-protein kinase Nek7 (Homo sapiens) (UniProt Q8TDX7); conditions: at 0.1 µM
# Sequence of Serine/threonine-protein kinase Nek7 (Homo sapiens) (Q8TDX7 whole entry, looked up): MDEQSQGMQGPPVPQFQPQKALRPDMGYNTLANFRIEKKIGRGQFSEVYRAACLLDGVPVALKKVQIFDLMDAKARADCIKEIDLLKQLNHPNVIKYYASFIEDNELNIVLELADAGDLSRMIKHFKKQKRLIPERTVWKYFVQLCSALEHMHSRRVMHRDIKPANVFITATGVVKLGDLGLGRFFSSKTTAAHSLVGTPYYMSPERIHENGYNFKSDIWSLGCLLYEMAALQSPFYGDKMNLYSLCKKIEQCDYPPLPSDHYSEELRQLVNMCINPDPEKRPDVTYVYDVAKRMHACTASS
# [19] = target: Serine/threonine-protein kinase Nek7 (Homo sapiens) (UniProt Q8TDX7); conditions: at 1 µM
# [20] = target: T7, Serine/threonine-protein kinase Nek9 (Homo sapiens) (UniProt Q8TD19); conditions: at 0.1 µM;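 note: reported value is the mean percent inhibition of NEK9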
# T7 sequence (whole entry): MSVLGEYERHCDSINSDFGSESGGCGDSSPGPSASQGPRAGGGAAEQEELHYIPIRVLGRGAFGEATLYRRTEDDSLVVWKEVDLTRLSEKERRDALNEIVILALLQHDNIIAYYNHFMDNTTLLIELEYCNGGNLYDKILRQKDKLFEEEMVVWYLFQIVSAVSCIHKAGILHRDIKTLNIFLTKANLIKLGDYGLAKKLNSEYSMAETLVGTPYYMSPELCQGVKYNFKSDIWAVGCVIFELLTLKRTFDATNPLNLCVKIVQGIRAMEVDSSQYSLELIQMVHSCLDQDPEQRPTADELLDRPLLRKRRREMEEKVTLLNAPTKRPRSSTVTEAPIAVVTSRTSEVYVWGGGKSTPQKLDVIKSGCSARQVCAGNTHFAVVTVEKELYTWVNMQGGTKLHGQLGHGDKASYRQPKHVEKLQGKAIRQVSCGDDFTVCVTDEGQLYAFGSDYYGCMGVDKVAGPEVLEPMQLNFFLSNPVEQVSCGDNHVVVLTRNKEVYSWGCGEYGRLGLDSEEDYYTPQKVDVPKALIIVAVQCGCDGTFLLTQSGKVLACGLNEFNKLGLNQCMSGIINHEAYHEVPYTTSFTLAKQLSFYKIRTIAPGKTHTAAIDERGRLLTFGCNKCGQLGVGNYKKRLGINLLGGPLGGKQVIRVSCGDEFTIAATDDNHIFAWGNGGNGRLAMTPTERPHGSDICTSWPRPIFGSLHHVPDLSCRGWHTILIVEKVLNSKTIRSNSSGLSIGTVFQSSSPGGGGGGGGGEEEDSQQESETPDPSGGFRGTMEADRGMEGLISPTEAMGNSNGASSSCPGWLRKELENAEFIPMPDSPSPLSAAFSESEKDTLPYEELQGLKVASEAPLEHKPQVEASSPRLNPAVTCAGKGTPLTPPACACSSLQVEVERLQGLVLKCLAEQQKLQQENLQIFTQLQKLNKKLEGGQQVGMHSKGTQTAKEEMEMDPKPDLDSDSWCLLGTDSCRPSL
# Sequence of Sphingosine kinase 1 (Homo sapiens) (Q9NYA1 whole entry): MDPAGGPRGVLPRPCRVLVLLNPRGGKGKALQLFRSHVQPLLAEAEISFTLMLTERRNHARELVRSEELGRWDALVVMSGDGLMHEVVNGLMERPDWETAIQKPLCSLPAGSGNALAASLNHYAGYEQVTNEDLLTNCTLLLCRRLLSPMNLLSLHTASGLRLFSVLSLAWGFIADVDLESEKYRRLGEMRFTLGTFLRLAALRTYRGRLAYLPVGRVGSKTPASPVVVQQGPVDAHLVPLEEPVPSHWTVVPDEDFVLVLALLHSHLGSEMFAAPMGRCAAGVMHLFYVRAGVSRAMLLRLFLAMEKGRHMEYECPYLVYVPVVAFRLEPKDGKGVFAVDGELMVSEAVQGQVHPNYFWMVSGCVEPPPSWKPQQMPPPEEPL
compound,measurement,setting,value
Cc1ccc(C(=O)NC2CCCCC2)cc1-c1ccc(C(=O)NCC2CC2)cc1,inhibition,[1],-0.86%
same,inhibition,[2],-0.91%
same,inhibition,[3],-1.61%
same,inhibition,[4],0.66%
same,inhibition,[5],-5.06%
same,inhibition,[6],-3.35%
same,inhibition,[7],-8.02%
same,inhibition,[8],3.29%
same,inhibition,[9],-2.31%
same,inhibition,[10],1.75%
same,inhibition,[11],0.57%
same,inhibition,[12],1.91%
same,inhibition,[13],1.48%
same,inhibition,[14],3.04%
same,inhibition,[15],3.36%
same,inhibition,[16],3.51%
same,inhibition,[17],-2.96%
same,inhibition,[18],4.39%
same,inhibition,[19],3.76%
same,inhibition,[20],-0.48%
